We go through 13 compounds from PubChem BioAssay (NCI).

About 83,000 compounds went through this panel and 20% of them were active in at least one assay; those are over-represented in the sample as a whole.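 Cells were grown in 96-well plates and exposed to the test compound at a single concentration for 48 hours; results are reported as percent growth, with values below 10 considered active.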 A number with no mark means an inactive call. Activity calls are given as the source filed them.

Some test systems named below: HCT-15 colon; HT29 colon; SNB-75 CNS; SNB-19 CNS; U251 CNS; PC-3 prostate; SK-MEL-5 melanoma; UACC-62 melanoma; LOX IMVI melanoma; SK-MEL-28 melanoma.
Common to all, as to experiment: NCI-60 one-dose screen, 48 h (100 = growth as untreated, 0 = no growth, -100 = all killed)
Details in all cases: 10 µM unless noted

Turning to `CC(=O)c1ccc(Nc2nccc(-c3ccc(Cl)cc3)n2)cc1`, the growth is 82.3% in the assay on HCT-15 colon; 86.2% in the assay with HT29 colon; 105% in the assay with SNB-75 CNS; 98% in the assay with SNB-19 CNS; 78.4% with U251 CNS; 89.6% in the assay with PC-3 prostate. Also, the growth is 102% with SK-MEL-5 melanoma, 86.5% with UACC-62 melanoma, 90.7% in the assay with LOX IMVI melanoma and 113% in the assay on SK-MEL-28 melanoma.
Take `COc1cc(CNC(=O)CCCC/C=C/C(C)C)ccc1OCc1cn(-c2cccc([N+](=O)[O-])c2)nn1`: the growth in the assay with HCT-15 colon was 77.9%; in the assay with HT29 colon it was 88.9%; with SNB-75 CNS it was 92%; with SNB-19 CNS, 68.2%; in the assay with U251 CNS it was 85.3%; in the assay with PC-3 prostate it was 82.2%. For the same compound, the growth with SK-MEL-5 melanoma is 93.2%; in the assay with UACC-62 melanoma it was 70.1%; in the assay on LOX IMVI melanoma it was 92.9%; in the assay with SK-MEL-28 melanoma, 106%.
As to `CCCS(=O)(=O)Nc1cccc(Nc2ncnc3cc(NC(=O)CCl)ccc23)c1Cl`, the growth in the assay with HCT-15 colon was -26.7% (active); with HT29 colon it was -63.4% (active); in the assay with SNB-75 CNS, -93.3% (active); in the assay with SNB-19 CNS, 0.0363% (active); in the assay on U251 CNS it was -93.3% (active); in the assay with PC-3 prostate it was -25.7% (active). In addition, the growth was -85.3% (active) in the assay on SK-MEL-5 melanoma, -66.2% (active) in the assay on UACC-62 melanoma, -83.9% (active) in the assay with LOX IMVI melanoma and -22.8% (active) in the assay on SK-MEL-28 melanoma.
Turning to `C=CN(C(=O)N1CCN(c2cc3c(cc2F)c(=O)c(C(=O)O)cn3C2CC2)CC1)c1nc(-c2ccc(C)cc2)cs1`, the growth in the assay on HCT-15 colon was 9.38% (active); with HT29 colon, 6.66% (active); in the assay on SNB-75 CNS, 14.4%; in the assay with SNB-19 CNS it was 18.5%; in the assay on U251 CNS, 11.4%; in the assay on PC-3 prostate, 14.7%. Also, the growth in the assay on SK-MEL-5 melanoma was 26.6%; with UACC-62 melanoma, 29.2%; in the assay on LOX IMVI melanoma, 8.56% (active); in the assay with SK-MEL-28 melanoma it was 42.1%.
Take `O=C(Nc1ccc2[nH]ncc2c1)c1csc(Nc2ccccc2)n1`: the growth with HCT-15 colon was 16.9%; in the assay with HT29 colon, 11.8%; in the assay with SNB-75 CNS, 36%; in the assay on SNB-19 CNS, 30.1%; with U251 CNS, 28.7%; in the assay on PC-3 prostate, 38.7%. Further, the growth with SK-MEL-5 melanoma is 12.3%; in the assay with UACC-62 melanoma it was 26.8%; in the assay on LOX IMVI melanoma it was 40.8%; with SK-MEL-28 melanoma it was 64.1%.
With `C=C(CNCCO)[C@@H]1CC[C@]2(CO)CC[C@]3(C)[C@H](CC[C@@H]4[C@@]5(C)CCC(NCCO)C(C)(C)[C@@H]5CC[C@]43C)[C@@H]12` (stereo not given in full), the growth with HCT-15 colon is 71.6%; with HT29 colon, 12.7%; in the assay on SNB-75 CNS it was 66.8%; in the assay on SNB-19 CNS, 83.6%; with U251 CNS, 31.4%; with PC-3 prostate, 75.2%. The growth was 65.2% in the assay with SK-MEL-5 melanoma, 94.6% in the assay on UACC-62 melanoma, 33.3% in the assay with LOX IMVI melanoma and 80.7% in the assay on SK-MEL-28 melanoma.
As for `O=C1N/C(=N/N=C(c2ccccc2)c2ccccc2)S/C1=C\c1ccc(Br)cc1`, the growth is 97.8% with HCT-15 colon; 81.8% in the assay with HT29 colon; 101% with SNB-75 CNS; 100% in the assay on SNB-19 CNS; 91.3% in the assay on U251 CNS; 89.8% with PC-3 prostate. The growth was 97.2% with SK-MEL-5 melanoma, 79.8% in the assay on UACC-62 melanoma, 98.5% in the assay on LOX IMVI melanoma and 112% in the assay on SK-MEL-28 melanoma.
As to `C=C(CNCCc1ccc(O)cc1)[C@@H]1CC[C@]2(CO)CC[C@]3(C)[C@H](CC[C@@H]4[C@@]5(C)CCC(N)C(C)(C)[C@@H]5CC[C@]43C)[C@@H]12` (stereo not given in full), the growth in the assay with HCT-15 colon was -79.3% (active); in the assay with HT29 colon, -49.9% (active); in the assay on SNB-75 CNS, -97.8% (active); in the assay on SNB-19 CNS, -86.1% (active); in the assay on U251 CNS, -84.4% (active); in the assay with PC-3 prostate, -75.3% (active). Moreover, the growth was -95.2% (active) in the assay on SK-MEL-5 melanoma, -86.7% (active) with UACC-62 melanoma, -86.7% (active) in the assay with LOX IMVI melanoma and -90.5% (active) in the assay with SK-MEL-28 melanoma.
As for `COc1ccc(S(=O)(=O)Oc2ccc(-c3sc4cc(OS(=O)(=O)c5ccc(OC)cc5)ccc4c3C(=O)c3ccc(OCCN4CCCCC4)cc3)cc2)cc1`, the growth with HCT-15 colon was 101%; in the assay with HT29 colon, 92%; with SNB-75 CNS, 70.9%; in the assay on SNB-19 CNS it was 103%; with U251 CNS it was 99.7%; with PC-3 prostate it was 106%. Further, the growth was 101% with SK-MEL-5 melanoma, 101% in the assay on UACC-62 melanoma, 101% in the assay with LOX IMVI melanoma and 103% with SK-MEL-28 melanoma.
Regarding `COc1cc2cc(Oc3ccc(NC(=O)Nc4ccc(Cl)c(Cl)c4)cc3)c(C)nc2cc1OCCN1CCCCC1`, the growth with HCT-15 colon is 71.6%; in the assay on HT29 colon, 19.9%; in the assay on SNB-75 CNS, 96.8%; with SNB-19 CNS, 99.3%; with U251 CNS, 53.2%; in the assay on PC-3 prostate, -30.2% (active). Moreover, the growth with SK-MEL-5 melanoma was 89%; in the assay on UACC-62 melanoma it was 106%; with LOX IMVI melanoma, 99.1%; with SK-MEL-28 melanoma, 98.2%.
In the case of `O=C(O)CCCN1C(=O)CSC1=S`, the growth in the assay on HCT-15 colon was 94.3%; in the assay with HT29 colon, 108%; with SNB-75 CNS, 85.6%; in the assay with SNB-19 CNS, 102%; in the assay on U251 CNS, 108%; with PC-3 prostate, 95.3%. For the same compound, the growth in the assay on SK-MEL-5 melanoma is 101%; in the assay with UACC-62 melanoma it was 96.2%; in the assay on LOX IMVI melanoma, 94.7%; with SK-MEL-28 melanoma, 105%.
Regarding `CCCCC/C=C/CCC(=O)N[C@H]1[C@H](Oc2c3cc4cc2Oc2ccc(cc2Cl)[C@@H](O[C@@H]2O[C@H](CO)[C@@H](O)[C@H](O)[C@H]2NC(C)=O)[C@@H]2NC(=O)[C@H](NC(=O)[C@@H]4NC(=O)[C@H]4NC(=O)[C@@H](Cc5ccc(c(Cl)c5)O3)NC(=O)[C@@H](N)c3ccc(O)c(c3)Oc3cc(O)cc4c3)c3ccc(O)c(c3)-c3c(O[C@H]4O[C@H](CO)[C@@H](O)[C@H](O)[C@@H]4O)cc(O)cc3[C@H](C(=O)O)NC2=O)O[C@H](CO)[C@H](O)[C@@H]1O`, the growth was 111% in the assay with HCT-15 colon; 103% in the assay on HT29 colon; 109% in the assay on SNB-75 CNS; 87.3% with SNB-19 CNS; 95.7% in the assay with U251 CNS; 89.9% in the assay with PC-3 prostate. The growth in the assay with SK-MEL-5 melanoma is 108%; in the assay on UACC-62 melanoma it was 96.4%; in the assay with LOX IMVI melanoma, 91.5%; in the assay with SK-MEL-28 melanoma, 119%.
For the compound `O=C(NCCN1CCOCC1)c1cncnc1Nc1ccc2c(ccn2Cc2ccccn2)c1`, the growth is 105% with HCT-15 colon; 102% with HT29 colon; 82.4% in the assay with SNB-75 CNS; 95.5% with SNB-19 CNS; 99.7% with U251 CNS; 101% in the assay with PC-3 prostate. In addition, the growth is 101% in the assay with SK-MEL-5 melanoma, 94.6% in the assay with UACC-62 melanoma, 101% with LOX IMVI melanoma and 108% with SK-MEL-28 melanoma.
